The values below come from PubChem BioAssay AID2314 (National Center for Advancing Translational Sciences (NCATS), 2010).

Each structure is given as a SMILES string. Where “and” joins values, the source holds several entries; their conditions need not be identical. Equal entries are not always repeated. Hit rate of the full screen: of about 300,000 compounds, about 37,000 (12%) were called active. The sample holds actives, similar compounds and a random draw of the others, so the mix is not that of the screen. Cut-off read from the data, not from the text of the source: active = max response mostly above about 13% (no sharp cut-off); inactive = mostly below about 14%.

The nature of this assay: Cycloheximide Counterscreen for Small Molecule Inhibitors of Shiga Toxin. Note: read at 38.3 µM for the half of the compounds with a filed dose; 0% is about no effect. As to conditions: cell reporter, cycloheximide protein synthesis inhibition counterscreen; hits give high values. In general terms: Counterscreens check selectivity or assay interference.
On to `Cc1cc[n+](-c2[nH]c(=O)sc2/C=N/NC(=O)c2ccccc2[O-])cc1C`, for which the max response was 1.3% (inactive). The figure for `O=C(O)c1ccc(/C=C2/SC(=S)N(c3cccc(C(F)(F)F)c3)C2=O)cc1` is -7.16% (inactive); for `O=C(Nc1ccccc1C(=O)O)c1ccc(N2C(=O)C3CC=CCC3C2=O)cc1` (centres undefined) it is -5.5% (inactive). The figure for `CC(=O)Nc1cccc(C(=O)OCN2C(=O)c3ccccc3C2=O)c1` is -2.39% (inactive). As for `O=C(NNC1CC(=O)N(c2cccc(Cl)c2)C1=O)c1cccnc1` (centres undefined), the figure is 0.896% (inactive); as for `CC(=O)N1c2ccc(S(=O)(=O)N3CCCC(C(=O)Nc4cccc(F)c4)C3)cc2CC1C` (centres undefined), -3.59% (inactive). Take `O=C(Nc1cccnc1)c1ccc2c(c1)OCO2`: the max response was 19.3% (active).

Turning to `COc1ccc(-c2c(NC(=O)c3ccco3)oc3ccc(Cl)cc3c2=O)cc1`, the max response is 1.49% (inactive). The figure for `O=C1CCCC(O)=C1N=Nc1ccc(S(=O)(=O)N2CCOCC2)cc1` is 16% (inactive). As for `Cc1ccc(NC(=O)CN2CCc3ccccc3C2)cc1`, the figure is 16.3% (active); as for `CC(C)(C)c1cc(P(=O)(c2ccccc2)c2ccccc2)ccc1O`, 0.647% (inactive). Turning to `Cc1cc(-n2nc(C)cc2C)n2ncc(-c3ccccc3)c2n1`, the max response was 42.3% (active). Take `COc1ccc(N2CCN(C(=O)c3cn(C)c4ccc(S(=O)(=O)N5CCOCC5)cc4c3=O)CC2)cc1`: the max response is 0.725% (inactive). `Cc1c(C(=O)NC2CCCCC2)oc2ccccc12`: the max response is 39.2% (active). In the case of `Cn1c(N)c(C(=O)COC(=O)C23CC4CC(CC(C4)C2)C3)c(=O)n(C)c1=O`, the max response is -2.04% (inactive).

For `O=C(Nc1ccc(Cl)cn1)Nc1cccs1`, the max response is 47.7% (active). As for `COc1cccc(NC(=O)CN2CCN(CC(=O)Nc3ccccc3Cl)CC2)c1`, the figure is -0.686% (inactive); as for `O=C(N/N=C\c1cccnc1)c1cc(-c2ccccc2)nc2c(Cl)cccc12`, -2.05% (inactive); as for `C/C=C/c1ccc(OCC(O)CN2CCCCCCC2)c(OC)c1` (centres undefined), 9.28% (inactive). The figure for `Cc1ccccc1-n1cc(CNC(=O)CC2C(=O)NCCN2C/C=C/c2ccccc2)cn1` (centres undefined) is 0.457% (inactive). With `Cn1c(=O)c2c(-c3cccc(Br)c3)c(C#N)c(N)nc2n(C)c1=O`, the max response is 1.41% (inactive). As for `FC(F)(F)Oc1ccc(NC(=S)NCc2ccccc2)cc1`, the figure is 1.72% (inactive). On to `CCOc1c2ccc(C(=O)NCc3ccc(OC(F)(F)F)cc3)cc2nn1C`, for which the max response was -3.46% (inactive). As to `C=CCNC(=O)c1cc(-c2ccccc2O)on1`, the max response is 59.8% (active). As to `Cc1cc(Nc2ccc(N3CCOCC3)cc2)c2cccc(C)c2n1`, the max response is -1.97% (inactive). As for `C=Cn1cc[n+](CC(=O)c2ccc(OC)c(OC)c2)c1`, the figure is -1.55% (inactive).

Regarding `COc1ccc(NC(=O)[C@H](NC(=O)[C@@H]2Cc3ccccc3CN2)c2ccccc2)cc1`, the max response is -1.13% (inactive).

Take `Cc1ccc(NC(=O)N2CCSc3ccccc32)cc1`: the max response is 21.8% (active). As for `CC(C)=C(NC(=O)c1ccccc1)C(=O)N/N=C(\C)c1ccccc1O`, the figure is 1.01% (inactive). The figure for `COc1cccc(NC(=O)N2C3CCCC2CC(NC(C)=O)C3)c1` (centres undefined) is -3.34% (inactive); for `CC(C)N(C(=O)Cn1cc(S(=O)(=O)CC(=O)N2CCOCC2)c2ccccc21)C(C)C` it is 2.9% (inactive); for `COc1cccc(-c2cc(=O)c3cc(NC(=O)c4ccc(C)cc4)ccc3[nH]2)c1` it is -0.33% (inactive). Take `Cc1nc(-c2ccccc2)sc1C(=O)/C=C/N(C)C`: the max response was 45.3% (active). As for `O=C(CN(C(=O)CNC(=O)c1cccs1)c1cccc(F)c1)NC1CCCCC1`, the figure is 0.305% (inactive); as for `CCOC(=O)Cc1ncccc1C(=O)Nc1ccc(OC)cc1`, -1.69% (inactive).

Take `O=C(NC1CCCC1)C(c1ccco1)N(C(=O)c1csnn1)c1ccccc1` (centres undefined): the max response was -5.09% (inactive). As for `CCC(C)(C)n1nnnc1C(c1ccc(OC)c(OC)c1)N1CCN(C(=O)c2ccco2)CC1` (centres undefined), the figure is -2.11% (inactive); as for `CCN1C(=O)/C(=c2\s/c(=C3\Sc4ccccc4N3C)c(=O)n2C)N(C)C1=S`, 22.3% (active).

With `Cc1ccccc1C1CC(c2cccs2)=NN1S(C)(=O)=O` (centres undefined), the max response is -1.48% (inactive). The figure for `O=C(NCc1cc(F)cc(C(F)(F)F)c1)C1CCC(=O)N(C2CCCC2)C1` (centres undefined) is 25.3% (inactive); for `CSc1nc(O)c(Cc2ccccc2)c(=O)[nH]1` it is -3.85% (inactive). The figure for `COc1ccc(OC)c(Cc2nnc(CCC(=O)NC3CCCC3)o2)c1` is 18.4% (active); for `FC(F)(F)c1nc2ccccc2nc1N/N=C/c1ccc(Cl)cc1` it is -0.973% (inactive); for `NC(=O)C1CCN(CC(O)CSc2ccc(F)cc2)CC1` (centres undefined) it is -5.01% (inactive).

With `CC(O)c1cccc(NC(=O)Cc2cccc3ccccc23)c1` (centres undefined), the max response was -1.49% (inactive). As for `Cc1cc2oc(C(=O)Nc3c(C)n(C)n(-c4ccccc4)c3=O)c(C)c2cc1Cl`, the figure is -5.74% (inactive); as for `O=C(NCCSCc1ccccc1)c1ccc(Cl)c(S(=O)(=O)N2CCOCC2)c1`, -2.82% (inactive); as for `O=C(CN1C(=O)CC(c2ccccc2)=Nc2ccccc21)NC1CCCCC1`, -1.57% (inactive). The figure for `COc1ccc(-c2cc(C(=O)NCCCN3CCOCC3)no2)cc1` is 2.58% (inactive); for `O=C1C2C(c3ccccc3)CC=CC2C(c2ccoc2)N1Cc1ccccc1` (centres undefined) it is 0.409% (inactive). The figure for `CC(=O)Cn1cnc2c(cnn2-c2ccccc2)c1=O` is 20.7% (active).

As to `O=C(O)c1ccccc1C(=O)Nc1nc(-c2ccccc2)cs1`, the max response was -3.4% (inactive). Turning to `C/C(N)=C(/C#N)C(=O)COC(=O)C1=NN(c2ccccc2)C(=O)CC1`, the max response is -5.97% (inactive).

Regarding `CCc1ccc(N(CC(=O)NCc2cccnc2)S(=O)(=O)c2ccccc2)cc1`, the max response is 9.39% (inactive). As for `COc1ccc(OC)c(C(=O)c2ccc(C(=O)O)cc2)c1`, the figure is 5.22% (inactive); as for `COC(=O)CC(=O)N1CCN(c2ccc(Cl)c(Cl)c2)CC1`, 0.736% (inactive).

As for `O=C(O)CC(c1ccccc1F)N1Cc2ccccc2C1=O` (centres undefined), the max response was -3.84% (inactive). Consider `Cc1cc(C(=O)N/N=C/c2ccc(O)c([N+](=O)[O-])c2)c(C)n1-c1ccc(F)cc1`, for which the max response is 24.9% (active). The figure for `O=C(N/N=C/c1cccc(OC(=O)c2ccc([N+](=O)[O-])cc2)c1)c1cccnc1` is -7.61% (inactive).

As for `Clc1ccc(CN2CCCCCC2)cc1Cl`, the max response was -3.66% (inactive). Consider `CC(=O)Nc1ccc(S(=O)(=O)NC2Cc3ccccc3C2)cc1`, for which the max response is -1.22% (inactive). The figure for `COc1ccc(N(Cc2ccc(N(C)C)cc2)C(=O)c2ccc(S(C)(=O)=O)cc2)cc1` is -1.82% (inactive).

With `O=C(Oc1ccc(-c2nc(-c3ccccn3)no2)cc1)c1ccccc1`, the max response is 31% (active). The figure for `CN(C(=O)CCn1c(=S)oc2ccccc21)C1CCCCC1` is 3.76% (inactive); for `CCOC(=O)C1(Cc2cccc(OC)c2)CCCN(S(=O)(=O)c2cccnc2)C1` (centres undefined) it is -3.01% (inactive).

For the molecule `Cc1cc(SCC(=O)c2ccccc2)nc(SCC(=O)c2ccccc2)n1`, the max response is 6.74% (inactive). As for `CCN(CC)CCN(C(=O)c1cc(Cl)sc1Cl)c1nc2cc3c(cc2s1)OCO3`, the figure is 11.7% (inactive); as for `Cc1cccc(NC(=O)c2cccc(C(=O)Nc3cccc(C)c3C)n2)c1C`, -2.9% (inactive); as for `CC(C)CNC(=O)C(=O)NCC(c1ccc2c(c1)OCO2)N1CCOCC1` (centres undefined), -4.38% (inactive).

Consider `CC1(C)NC(=O)N(CC(=O)Nc2cc(C(F)(F)F)cc(C(F)(F)F)c2)C1=O`, for which the max response was -1.59% (inactive). As for `CCC(C)N(C)C1CCN(C(=S)Nc2ccc(OC)cc2)CC1` (centres undefined), the figure is 2.11% (inactive); as for `Cc1cc(C)cc(Oc2c(C(F)(F)F)oc3cc(OCC(=O)O)ccc3c2=O)c1`, -1.36% (inactive).

For `CCCCOc1ccc(N(CC(=O)NCC2CCCO2)C(=O)CCC(=O)Nc2cc(C)ccn2)cc1` (centres undefined), the max response is -1.91% (inactive). On to `O=C(CCc1ccccc1F)N1CCN(c2ccccc2)CC1`, for which the max response is 0.391% (inactive). With `CCOCCCNC(=O)c1cc2c(=O)n3ccccc3nc2s1`, the max response was 30.4% (active). The figure for `COc1ccc(-n2nnnc2SCC(=O)Nc2ccccc2)cc1` is -4.18% (inactive); for `COc1cc2c(cc1OC)C(C(=O)Nc1cc(C)c(OC)c(C)c1)CC(=O)N2` (centres undefined) it is -2.52% (inactive); for `CCCC(C(=O)n1nc(C)cc1C)C(NS(=O)(=O)c1ccc(C)cc1)c1ccccc1` (centres undefined) it is 8.08% (inactive). The figure for `Cc1ccc(C(=O)NC(C)c2ccccc2)cc1Br` (centres undefined) is 12.6% (inactive); for `Cn1nccc1NS(=O)(=O)c1ccc(F)cc1` it is 162% (active); for `Cc1ccc(NS(=O)(=O)c2ccc(-c3coc(C)n3)cc2)c(C)c1` it is 4.71% (inactive). As for `CCCc1ccc(OCC(O)CN2CCN(C(=O)OCC)CC2)cc1` (centres undefined), the figure is -3.42% (inactive); as for `COc1ccc(C(=O)Nc2ccccc2C(=O)N/N=C/c2ccc(O)c(OC)c2)cc1`, -7.9% (inactive). Take `CCC1CCCCN1C(=O)Nc1cccc(NC(=O)N2CCCCC2CC)c1` (centres undefined): the max response was 4.95% (inactive). As for `COc1ccc(C2CC(c3cccs3)=NN2c2ccccc2)cc1` (centres undefined), the figure is 41% (active). The figure for `Cc1ccc(-c2noc(CC(c3ccccc3)c3ccccc3)n2)cc1` is 11% (inactive); for `O=C(Nc1ccccc1)c1cc2ccccc2[nH]1` it is 42.1% (active).

For `OCCC(O)CO` (centres undefined), the max response was -4.13% (inactive) and -5.85% (inactive) and -2.71% (inactive). As for `O=C(CSc1nnc(-c2ccccc2)o1)N1CCOCC1`, the figure is -2.26% (inactive). As for `Cc1ccc(-c2nc(C#N)c(NCCCn3ccnc3)o2)cc1`, the figure is 16.7% (active); as for `O=C(Cc1ccc(F)cc1)N/N=C/c1ccc2c(c1)OCO2`, 14.7% (inactive). As for `Cc1cccc(C(=O)Nc2nnc(Cc3c[nH]c4ccccc34)s2)c1`, the max response was 3.09% (inactive). The figure for `Cc1no[n+]([O-])c1COc1ccccc1/C=C1\NC(=S)NC1=O` is 5.18% (inactive). The figure for `Cc1cc(S(=O)(=O)NCC(C)C)ccc1OCC(=O)NC1CC1` is 1.55% (inactive).
